Tau fluor counter: counter-screen for tau fibril formation inhibitors; tau K18 P301L Alexa594 fluorescence, heparin fibrillization; Potency, µM (doses to about 57.7 µM), for the others: at the top dose activity change, negative = decrease; 0.93% of 280,000 active; note: potency is the fitted concentration of half-maximal effect; nearly all actives have a fitted effect of over 55% in size
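Human K18 P301L tau (15 uM unlabeled plus 0.24 uM Alexa 594-labeled, final) in 100 mM sodium acetate pH 7 was mixed with compound and 20 uM heparin and incubated 6 hr at 37 C.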
Coupling enz: counter-screen for Giardia aldolase inhibitors: coupling enzyme system; AID 2472; coupling enzyme system counterscreen, AmpLite Red fluorescence; activity change, negative = inhibition, % at 58.2 µM, hits read low; 0.67% of 290,000 active; in the data active = activity change below about -30%
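Counterscreen lacking aldolase: glyceraldehyde-3-phosphate coupling-enzyme reagent preincubated 10 min at RT with compound (at 57.5 uM final), then substrate/coupling system with AmpLite Red added; fluorescence read at 525/598 nm after 20 min RT.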
USP1 inh: USP1/UAF1 (human) deubiquitinase inhibition. O94782. recombinant USP1/UAF1, Ub-Rhodamine cleavage fluorescence. Potency, µM (highest dose often 57.1 µM), for the others: top-dose activity change, negative = inhibition, most hits filed as inhibitors. 0.23% of 390,000 active; note: potency is the fitted concentration of half-maximal effect; nearly all actives have a fitted effect of over 60% in size
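Step one: compound is pinned into 1nM USP1/UAF1 in HEPES pH 7.8 buffer with TCEP. Step two: 15 min room-temperature incubation. Step three: Ub-Rho (150nM final) starts cleavage, tracked by fluorescence over six one-minute reads.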
Tau fibril ThT: tau fibrillization inhibition (ThT binding); P10636; recombinant tau K18 P301L, heparin-induced fibrillization, ThT fluorescence; Potency, µM (titrated, usually from 57.4 µM), for the others: at the top dose activity, negative = inhibition, actives largely listed as inhibitors; 2.1% of 270,000 active; AID 1460; note: potency is the fitted concentration of half-maximal effect; nearly all actives have a fitted effect of over 55% in size
Target sequence (P10636 561-689 P618L limits assumed): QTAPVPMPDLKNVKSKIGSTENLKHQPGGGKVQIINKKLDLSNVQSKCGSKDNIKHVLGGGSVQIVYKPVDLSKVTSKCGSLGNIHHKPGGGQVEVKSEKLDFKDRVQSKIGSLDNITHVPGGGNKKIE
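Using a mix of unlabeled (15 uM) and Alexa 594-labeled (0.24 uM) tau K18 P301L, heparin-triggered fibrillization over 6 hr at 37 C was scored by ThT fluorescence.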
Tau fibril FP: inhibitors of human tau fibril formation | P10636 | K18 P301L tau heparin fibrillization, Alexa594 FP, 6 h | Potency, µM (top dose mostly 57.7 µM), for the others: top-dose activity, negative = inhibition, most hits filed as inhibitors | 0.39% of 280,000 active | AID 1468; note: potency is the fitted concentration of half-maximal effect; nearly all actives have a fitted effect of over 55% in size
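Compound effects on tau fibrillization are measured by Alexa 594 fluorescence polarization (ex 555, em 632 nm). K18 P301L tau is used at 15 uM with 0.24 uM labeled tracer, and 20 uM heparin induces aggregation over 6 hr at 37 C.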
The depositor's hits bear a star; ? = inconclusive; . = not tested or not shown; ! = not confirmed by another sample; [ ] = dose if it differs, or a comment. Most compounds without a hit are left out; they make up all but 2.3% or so of the library. Unless noted, calls come from the whole dose curve; as a rule, active = well fitted curve in the direction sought with a large enough effect; inconclusive = small, poorly fitted or top-dose-only effect, or another doubt; inactive = no such curve, though single readings can be large; an effect the other way counts as inactive or inconclusive. % is set by controls: 0 for no effect and ±100 for the full control effect.

SMILES	Tau fluor counter	Coupling enz	USP1 inh	Tau fibril ThT	Tau fibril FP
O=C(N/N=C/c1ccc(OCc2ccc(F)cc2)cc1)c1ccccc1	-6%	-1	-18%	-15%	-4%
S=c1[nH]nc(-c2n[nH]c3c2CCC3)n1/N=C/C=C/c1ccco1	-24%	0	-10%	22µM*	?
O=C(O)c1cc2ccccc2c2c1C(=O)c1ccccc1-2	.	.	-16%	.	.
CCOC(=O)C/C(C)=N\Nc1nc(-c2ccccc2)cs1	?	0	-2%	14µM*	?
Cc1cc(C(F)F)n2nc(C(=O)Nc3cccc(Cl)c3C)nc2n1	-2%	.	-26%	-9%	8%
CC(=O)Nc1sc(N/N=C\c2ccccc2)nc1-c1cccs1	?	3	-14%	10µM*	-6%
Cc1cccnc1Nc1nc(-c2ccc(O)cc2)cs1	18µM*[quencher]	-2	-20%	13µM*	12%
Cc1cccc(NC(=O)c2nc[nH]c2C(=O)N[C@@H](CC(C)C)C(=O)OCc2ccccc2)c1	?	-2	-26%	9%	25µM*
O=C(CSc1nnc(-c2ccco2)c(-c2ccco2)n1)Nc1ccccc1	?	-30*	-14%	7.9µM*	?
O=C(/C=C/c1ccccc1Cl)c1ccc(O)cc1	-18%	-1	-22%	?	-4%
COc1cccc2cc(-c3ccnc(=S)[nH]3)oc12	-19%	2	.	28µM*	?
O=C(CSc1nc2ccc(Cl)cc2[nH]1)c1ccc2c(c1)OCO2	?	-36*	-9%	-17%	?
N.N.O=C(O)C1(C(=O)O)CCC1.[Pt]	-25%	5	.	3.2µM*	2.8µM*
COc1ccc(S(=O)(=O)NCCS(=O)(=O)N2CCN(c3ccccc3)CC2)cc1OC	-9%	.	-16%	-3%	-2%
O=c1cc(-c2ccc(O)c(-c3c(O)cc(O)c4c(=O)cc(-c5ccc(O)cc5)oc34)c2)oc2cc(O)cc(O)c12	?	0	15%	14µM*	?
Nc1cc([N+](=O)[O-])ccc1Nc1ccccc1	?	-2	-12%	16µM*	?
CCCOc1ccc(NC(=O)CC2C(=O)N(CC)C(=S)N2CCCN2CCN(Cc3ccccc3)CC2)cc1 (centres undefined)	?	-1	?	?	-13%
CCOC(=O)CSc1nc2ccc(NC(=O)COc3ccc(F)cc3)cc2s1	-23%	.	-29%	?	-9%
COCCNC(=O)c1[nH]c2cc(C)ccc2c1Sc1ccc(Cl)cc1	-28%	.	-24%	-12%	5%
O=C(Oc1cccc(C(=S)N2CCOCC2)c1)c1cccc([N+](=O)[O-])c1	?	-22	-14%	?	2%
CC1(C)CC(=O)C(C=Nc2ccc3c(c2)OCO3)=C(O)C1	-8%	0	-15%	-11%	-3%
COc1ccc(N(C(=O)c2cc(OC)c(OC)c(OC)c2)S(=O)(=O)c2ccc(C)cc2)cc1	-14%	.	-25%	-10%	1%
CC(CCC(C)C(C)(C)C)[C@@H]1CC[C@H]2C3C[C@H](OS(O)(=S)=S)[C@H]4C[C@H](OS(O)(=S)=S)[C@@H](OS(O)(=S)=S)C[C@]4(C)[C@H]3CC[C@]12C (some centres undefined) (tested in a mixture with another compound)	.	.	18µM*	.	.
CCc1nnc(NC(=O)c2sc3nc4cc(C)ccc4cc3c2N)s1	?	-4	?	2µM*	-5%
CCOc1ccc(/C=C2\SC(=S)N(N3C(=O)C4CC4C3=O)C2=O)cc1 (centres undefined)	-13%	-1	-17%	?	2%
SMILES	Tau fluor counter	Coupling enz	USP1 inh	Tau fibril ThT	Tau fibril FP
CCCCC/C=C\C\C=C/C=C/C=C/[C@@H](SC[C@H](N)C(=O)NCC(=O)O)[C@@H](O)CCCC(=O)O	-5%	.	.	-6%	-8%
O=C(CN1C(=O)/C(=C\C=C\c2ccccc2)SC1=S)Nc1ccc(F)cc1	13%	0	-24%	12%	4%
Cc1cc(C)cc(NC(=O)C(=O)NCCc2c[nH]c3ccccc23)c1	16µM*[quencher]	-2	-26%	?	-4%
CCN1c2ccccc2-c2nc(SCC(=O)Nc3cc(C)c(Cl)cc3OC)ncc2S1(=O)=O	-27%	.	?	-3%	-10%
Cc1nc(N)sc1-c1csc(Nc2cccc(O)c2)n1	.	-20	?	.	.
S=C(NNc1ccc2ccccc2c1)NC1CCCCC1	?	-8	-18%	25µM*	?
Cc1ccc(-c2ccc(C3C(C#N)=C(N)Oc4n[nH]c(C)c43)o2)cc1 (centres undefined)	13µM*[quencher]	-3	-22%	6.3µM*	-12%
CCOc1ccc(-n2nc(CO)c(C(=O)NCc3cccs3)n2)cc1	-7%	.	18%	-9%	?
CCC[n+]1c(C)sc2c(OC)ccc(OC)c21	-20%	-1	-16%	35µM*	32µM*
CCOC(=O)C1=C(C)NC(=O)CC1c1cc2c(cc1[N+](=O)[O-])OCO2 (centres undefined)	?	-53*	-24%	22µM*	?
C[n+]1cccc2c(Br)ccc([O-])c21	?	-69*	5µM*	14µM*	?
Cn1ncc2c(N3CCN(c4cccc(Cl)c4)CC3)ncnc21	-13%	.	28%	?	6%
COc1ccccc1CNc1nc(-c2ccccc2OC)nc2ccccc12	.	2	.	.	.
COc1cc(/C=C2\SC(=S)NC2=O)ccc1OS(=O)(=O)c1ccccc1	?	6	.	16µM*	9%
Cc1ccc(-c2nc3ncccn3c2Nc2ccc3c(c2)OCCO3)cc1	?	4	-11%	?	1%
COC(=O)c1c(SCC(=O)Nc2ccccc2OC)[nH]c2ccccc2c1=O	?	.	-2%	14µM*	4%
O=C(Nc1nc(-c2ccccc2)cs1)c1cccc([N+](=O)[O-])c1	16µM*[quencher]	.	-6%	?	14%
O=c1[nH]c(SCc2ccccc2)nc2c1sc1ccccc12	12%	4	0%	9%	3%
C[C@@H]1CN([C@@H](C)CO)C(=O)CCCn2nncc2CO[C@H]1CN(C)S(=O)(=O)c1cn(C)cn1	.	.	-21%	.	.
Cc1ccc(-c2[nH]nc(N)c2N=Nc2ccccc2C)cc1	11µM*[quencher]	0	-13%	16µM*	-5%
CN(C)c1cccc2cccc(N(C)C)c12	-23%	-35*	-8%	?	?
O=C(NC1CC(=O)N(c2cccc(F)c2)C1)c1ccc(S(=O)(=O)N2CCCC2)cc1 (centres undefined)	-3%	.	-24%	0%	?
CCOC(=O)c1cnn(-c2nc(OCC)cc(OCC)n2)c1C	-2%	0	0%	-15%	5%

High-throughput results: PubChem BioAssay, National Center for Advancing Translational Sciences (NCATS)
